PubChem BioAssay (NCATS)
Records with an inconclusive call do not appear. Activity calls are given as the source filed them. Unless noted, calls follow the shape of the dose curve; as a rule, active = well fitted curve in the direction sought with a large enough effect; inconclusive = small, poorly fitted or top-dose-only effect, or another doubt; inactive = no such curve, though single readings can be large; an effect the other way counts as inactive or inconclusive.

Assays:
[1] = target: Cytochrome P450 1A2 (Homo sapiens) (UniProt P05177); test: p450-cyp1a2 (AID 410; calls by dose curve; also: potency is read from the fitted curve at half-maximal effect)
In short: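 Human CYP1A2 (20nM) demethylated Luciferin-ME at its Km (100uM) in 100mM KPO4. After 10 min compound preincubation, NADPH regeneration ran the reaction 60 min at room temperature. Luciferin was read by luminescence, normalized to 57 uM furafylline.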

[2] = target: Glucocorticoid receptor (Homo sapiens) (UniProt P04150); test: GR-GFP Redistribution (AID 450;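 active = compounds whose dose series gives a full or clear partial fitted curve of increased nuclear translocation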; also: potency is read from the fitted curve at half-maximal effect); details: U2OS GR-GFP nuclear translocation, laser cytometry, 2 h
[3] = target: Glucocorticoid receptor (Homo sapiens) (UniProt P04150); test: GR-EFC Redistribution (AID 451; calls by dose curve; also: potency is read from the fitted curve at half-maximal effect); details: CHO-K1 GR-EFC translocation, beta-gal luminescence, 2 h
In short: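 CHO-K1 cells stably expressing nuclear-localized β-gal enzyme acceptor and GR fused C-terminally to the enzyme donor fragment; ligand-driven nuclear translocation restores β-gal by complementation. Compounds titrated up to 46 uM final, 2 h at 37 °C; luminescence read.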

[4] = target: Cytochrome P450 2C9 (Homo sapiens) (UniProt P11712); test: qHTS Assay for Inhibitors and Substrates of Cytochrome P450 2C9 (AID 883); also: nearly all actives have a fitted effect of over 60% in size; also: potency is read from the fitted curve at half-maximal effect
In short: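 CYP2C9 deoxyluciferin hydroxylation, 37C, 60 min with NADPH regeneration; 10nM enzyme, 100uM Luciferin-H (KM). Glo detection reagent stopped reaction; luminescence normalized to sulphaphenazole (57uM) full inhibition.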

[5] = target: Cytochrome P450 2D6 (Homo sapiens) (UniProt P10635); test: qHTS Assay for Inhibitors and Substrates of Cytochrome P450 2D6 (AID 891); also: nearly all actives have a fitted effect of over 60% in size; also: potency is read from the fitted curve at half-maximal effect
In short: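 Human CYP2D6 (5 nM) with 30 uM Luciferin-ME EGE (at Km) in 100 mM KPO4, compound preincubated 10 min, then NADPH regeneration system for 60 min at room temperature. Luciferin read by luminescence; normalized to 1.43 uM quinidine.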

[6] = target: Cytochrome P450 2C19 (Homo sapiens) (UniProt P33261); test: qHTS Assay for Inhibitors and Substrates of Cytochrome P450 2C19 (AID 899); also: nearly all actives have a fitted effect of over 60% in size
In short: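 In 50mM KPO4, the reaction held 5nM enzyme and KM-level (10uM) Luciferin-H EGE; it ran 60 min at 37C after NADPH regeneration and a 10 min compound preincubation. Luminescence values were scaled to 57uM ketoconazole as complete inhibition.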

[7] = target: Mitogen-activated protein kinase 10 (Mus musculus) (UniProt Q61831); test: JNK3 AlphaScreen Assay (AID 530; active = well fitted curve in either direction with a large enough effect, not every such curve was filed as active;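 also: kinase came from lysate of stimulated human HepG2 cells; signal reports phosphorylation of biotinylated GST-cJun 1-79 at Ser73 with 10 µM ATP; series mostly up to about 57 µM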)
In short: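 JNK3 came from HepG2 lysates pre-activated with IL-1beta and TNF-alpha and phosphorylated biotinylated GST-cJun (1-79) at 10 uM ATP, pH 7.6, room temperature. Compounds were titrated. AlphaScreen signal used anti-phospho-cJun (Ser73) antibody.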

[8] = target: 3',5'-cyclic-AMP phosphodiesterase 4B (Homo sapiens) (UniProt Q07343); test: qHTS Assay for Inhibitors of PDE-IV (AID 607; active = well fitted activation curve with a large enough effect in the main read-out, with a control signal flat, not every such curve was filed as active)
In short: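 ACTOne HEK293 cells carry a modified cAMP-gated CNG channel and express endogenous PDE4; plated 1000 cells/well, compounds up to 22.9 uM final. Membrane-potential dye fluorescence (ex 535/em 590) was read; parental cells received 10 uM forskolin + 100 uM RO 20-1724.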

[9] = target: Cytochrome P450 3A4 (Homo sapiens) (UniProt P08684); test: qHTS Assay for Inhibitors and Substrates of Cytochrome P450 3A4 (AID 884); also: potency is read from the fitted curve at half-maximal effect; nearly all actives have a fitted effect of over 50% in size
In short: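 20 nM human CYP3A4 with 25 uM Luciferin-PPXE (at KM) in 200 mM KPO4, preincubated 10 min with compound; NADPH regeneration started a 60 min RT reaction. Luciferin detected by luminescence, normalized to 57 uM ketoconazole as full inhibition.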

[10] = target: Cytochrome P450 3A4 (Homo sapiens) (UniProt P08684); test: qHTS Assay for Activators of Cytochrome P450 3A4 (AID 885); also: nearly all actives have a fitted effect of over 65% in size
In short: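 20nM CYP3A4 + 25uM Luciferin-PPXE (=KM), 200mM KPO4; cpd 10 min RT; NADPH regen, 60 min RT; stop w/ detection buffer, 20 min; luminescence. Normalized to 57 uM ketoconazole.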

[11] = target: Ubiquitin carboxyl-terminal hydrolase 1 (Homo sapiens) (UniProt O94782); test: Inhibitors of USP1/UAF1: Pilot qHTS (AID 504865);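 also: rhodamine fluorescence freed from ubiquitin-rhodamine substrate followed over time; top concentration of the series differs between compounds; nearly all actives have a fitted effect of over 35% in size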
In short: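 1nM USP1/UAF1 + cpd, 15 min RT; start w/ Ub-Rho 150nM final; kinetic FL 480/540 nm, 6 reads q60 s. Buffer 50mM HEPES pH 7.8, 0.5mM EDTA, 1mM TCEP, 0.01% Tween-20, 0.1 mg/ml BSA.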

[12] = target: DNA dC->dU-editing enzyme APOBEC-3G (Homo sapiens) (UniProt Q9HC16); test: qHTS for inhibitors of Vif-A3G interactions: Validation (AID 588379)
In short: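 HeLa cells stably expressing Vif and A3G-eYFP, 700 cells/well, incubated overnight at 37 deg C, then exposed to compound overnight at 37 deg C. Inhibition of Vif-mediated degradation read as increased yellow fluorescence (Ex 488/Em 500-530) by laser-scanning cytometry.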

Measured: Potency

Sequence of Cytochrome P450 1A2 (Homo sapiens) (P05177 whole entry, looked up): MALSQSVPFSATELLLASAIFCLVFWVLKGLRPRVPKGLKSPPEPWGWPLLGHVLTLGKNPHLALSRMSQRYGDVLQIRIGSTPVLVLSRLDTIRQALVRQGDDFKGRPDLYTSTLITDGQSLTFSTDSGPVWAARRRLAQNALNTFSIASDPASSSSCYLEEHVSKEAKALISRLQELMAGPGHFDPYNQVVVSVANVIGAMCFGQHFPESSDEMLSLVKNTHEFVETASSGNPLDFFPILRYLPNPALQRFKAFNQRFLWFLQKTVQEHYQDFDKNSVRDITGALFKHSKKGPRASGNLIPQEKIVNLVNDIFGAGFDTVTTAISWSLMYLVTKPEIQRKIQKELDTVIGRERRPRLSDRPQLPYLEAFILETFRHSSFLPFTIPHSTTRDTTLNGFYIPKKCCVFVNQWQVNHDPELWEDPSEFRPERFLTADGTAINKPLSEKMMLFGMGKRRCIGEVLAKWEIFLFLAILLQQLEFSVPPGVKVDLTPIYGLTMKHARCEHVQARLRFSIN
Sequence of Cytochrome P450 2D6 (Homo sapiens) (P10635 whole entry, looked up): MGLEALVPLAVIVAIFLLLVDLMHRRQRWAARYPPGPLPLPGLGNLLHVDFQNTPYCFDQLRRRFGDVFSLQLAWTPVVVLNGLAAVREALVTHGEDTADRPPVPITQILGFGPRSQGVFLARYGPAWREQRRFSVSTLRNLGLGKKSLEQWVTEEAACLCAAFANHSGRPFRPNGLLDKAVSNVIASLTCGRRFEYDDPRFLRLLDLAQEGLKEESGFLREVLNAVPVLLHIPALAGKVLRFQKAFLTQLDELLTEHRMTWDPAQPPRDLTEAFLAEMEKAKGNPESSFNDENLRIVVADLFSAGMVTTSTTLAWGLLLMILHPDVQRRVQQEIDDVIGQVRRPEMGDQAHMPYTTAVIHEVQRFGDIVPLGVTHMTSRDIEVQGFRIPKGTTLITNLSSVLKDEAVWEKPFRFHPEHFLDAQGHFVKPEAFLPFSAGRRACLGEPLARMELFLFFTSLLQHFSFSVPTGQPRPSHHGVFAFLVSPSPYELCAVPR
Sequence of Cytochrome P450 2C19 (Homo sapiens) (P33261 whole entry, looked up): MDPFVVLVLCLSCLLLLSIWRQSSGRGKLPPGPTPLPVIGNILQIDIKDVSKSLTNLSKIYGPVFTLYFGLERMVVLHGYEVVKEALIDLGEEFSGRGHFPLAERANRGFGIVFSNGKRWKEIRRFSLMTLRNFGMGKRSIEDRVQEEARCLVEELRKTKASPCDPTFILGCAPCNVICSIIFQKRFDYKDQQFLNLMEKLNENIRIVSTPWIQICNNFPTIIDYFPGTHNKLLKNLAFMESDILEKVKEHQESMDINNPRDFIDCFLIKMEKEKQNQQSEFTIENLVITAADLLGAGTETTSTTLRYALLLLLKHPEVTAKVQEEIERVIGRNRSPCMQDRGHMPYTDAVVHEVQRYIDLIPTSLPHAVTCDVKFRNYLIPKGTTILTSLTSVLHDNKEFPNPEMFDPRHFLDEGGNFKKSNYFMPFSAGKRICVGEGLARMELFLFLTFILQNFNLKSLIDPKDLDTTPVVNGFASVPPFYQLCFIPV
Sequence of 3',5'-cyclic-AMP phosphodiesterase 4B (Homo sapiens) (Q07343 whole entry, looked up): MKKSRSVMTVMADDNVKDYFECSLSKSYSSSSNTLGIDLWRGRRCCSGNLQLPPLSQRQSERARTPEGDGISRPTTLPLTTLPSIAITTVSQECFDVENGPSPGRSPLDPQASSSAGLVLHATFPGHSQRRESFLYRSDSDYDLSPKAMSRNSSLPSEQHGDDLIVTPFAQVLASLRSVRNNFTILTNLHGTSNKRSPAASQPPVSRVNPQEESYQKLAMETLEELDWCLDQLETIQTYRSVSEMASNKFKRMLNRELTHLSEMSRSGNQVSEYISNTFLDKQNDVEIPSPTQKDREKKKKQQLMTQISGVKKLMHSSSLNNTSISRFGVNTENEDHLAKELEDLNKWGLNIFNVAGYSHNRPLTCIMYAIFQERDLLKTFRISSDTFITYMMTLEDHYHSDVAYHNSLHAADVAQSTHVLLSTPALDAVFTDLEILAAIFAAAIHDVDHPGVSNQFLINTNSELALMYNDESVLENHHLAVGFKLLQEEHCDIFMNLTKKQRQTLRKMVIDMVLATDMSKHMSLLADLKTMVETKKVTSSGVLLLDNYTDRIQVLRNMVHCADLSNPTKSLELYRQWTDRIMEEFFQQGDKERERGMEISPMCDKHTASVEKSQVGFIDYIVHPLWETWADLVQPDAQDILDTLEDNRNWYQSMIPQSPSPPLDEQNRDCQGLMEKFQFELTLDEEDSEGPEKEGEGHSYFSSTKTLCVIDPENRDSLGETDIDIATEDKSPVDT
Sequence of Cytochrome P450 2C9 (Homo sapiens) (P11712 whole entry, looked up): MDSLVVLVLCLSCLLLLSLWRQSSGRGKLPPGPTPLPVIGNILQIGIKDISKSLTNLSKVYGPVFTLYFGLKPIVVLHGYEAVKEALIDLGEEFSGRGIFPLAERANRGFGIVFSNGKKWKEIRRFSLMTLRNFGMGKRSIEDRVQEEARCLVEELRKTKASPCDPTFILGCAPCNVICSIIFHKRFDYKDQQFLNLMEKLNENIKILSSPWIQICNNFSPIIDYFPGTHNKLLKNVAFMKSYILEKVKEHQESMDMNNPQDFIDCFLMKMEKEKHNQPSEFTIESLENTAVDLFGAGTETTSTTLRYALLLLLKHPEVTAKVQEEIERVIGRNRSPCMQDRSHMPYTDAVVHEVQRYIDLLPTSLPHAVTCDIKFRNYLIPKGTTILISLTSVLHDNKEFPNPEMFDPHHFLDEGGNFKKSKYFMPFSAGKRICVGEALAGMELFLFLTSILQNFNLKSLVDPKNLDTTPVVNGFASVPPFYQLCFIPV
Sequence of Glucocorticoid receptor (Homo sapiens) (P04150 whole entry, looked up, the tested form may be a part): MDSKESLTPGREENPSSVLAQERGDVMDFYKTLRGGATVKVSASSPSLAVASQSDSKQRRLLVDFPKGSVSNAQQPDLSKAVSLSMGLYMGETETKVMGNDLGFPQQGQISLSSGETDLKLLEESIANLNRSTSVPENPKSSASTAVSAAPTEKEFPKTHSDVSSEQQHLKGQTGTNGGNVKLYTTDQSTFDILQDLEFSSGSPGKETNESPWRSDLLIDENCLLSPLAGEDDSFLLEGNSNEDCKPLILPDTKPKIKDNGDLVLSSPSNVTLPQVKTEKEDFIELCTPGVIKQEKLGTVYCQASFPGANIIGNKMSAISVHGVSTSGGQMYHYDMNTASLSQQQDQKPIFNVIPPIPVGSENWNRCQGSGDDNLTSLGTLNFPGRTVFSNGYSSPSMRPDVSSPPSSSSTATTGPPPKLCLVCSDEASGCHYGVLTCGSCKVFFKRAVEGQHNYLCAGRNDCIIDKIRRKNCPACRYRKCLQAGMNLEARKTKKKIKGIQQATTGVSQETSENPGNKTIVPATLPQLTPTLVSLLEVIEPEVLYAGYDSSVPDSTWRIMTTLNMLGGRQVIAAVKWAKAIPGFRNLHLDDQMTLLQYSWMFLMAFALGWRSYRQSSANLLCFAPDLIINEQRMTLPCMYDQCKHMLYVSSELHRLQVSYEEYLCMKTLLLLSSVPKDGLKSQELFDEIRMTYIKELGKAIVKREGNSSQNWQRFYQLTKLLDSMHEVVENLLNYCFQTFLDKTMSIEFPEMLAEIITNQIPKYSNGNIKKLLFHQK
Sequence of Cytochrome P450 3A4 (Homo sapiens) (P08684 whole entry, looked up): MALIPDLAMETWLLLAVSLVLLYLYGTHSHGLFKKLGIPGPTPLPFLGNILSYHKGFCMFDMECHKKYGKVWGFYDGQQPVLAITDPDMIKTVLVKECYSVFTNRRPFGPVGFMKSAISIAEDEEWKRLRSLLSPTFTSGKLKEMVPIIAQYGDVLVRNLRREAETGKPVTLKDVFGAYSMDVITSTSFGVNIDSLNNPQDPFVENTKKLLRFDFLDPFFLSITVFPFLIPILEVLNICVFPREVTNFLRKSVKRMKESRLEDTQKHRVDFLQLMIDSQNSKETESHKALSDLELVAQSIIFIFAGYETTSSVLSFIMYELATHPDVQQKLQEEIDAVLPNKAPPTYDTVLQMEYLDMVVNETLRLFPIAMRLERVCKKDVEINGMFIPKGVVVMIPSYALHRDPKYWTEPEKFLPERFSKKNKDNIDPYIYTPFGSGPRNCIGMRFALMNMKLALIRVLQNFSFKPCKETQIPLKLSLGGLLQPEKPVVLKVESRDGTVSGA
Sequence of Ubiquitin carboxyl-terminal hydrolase 1 (Homo sapiens) (O94782 whole entry, looked up): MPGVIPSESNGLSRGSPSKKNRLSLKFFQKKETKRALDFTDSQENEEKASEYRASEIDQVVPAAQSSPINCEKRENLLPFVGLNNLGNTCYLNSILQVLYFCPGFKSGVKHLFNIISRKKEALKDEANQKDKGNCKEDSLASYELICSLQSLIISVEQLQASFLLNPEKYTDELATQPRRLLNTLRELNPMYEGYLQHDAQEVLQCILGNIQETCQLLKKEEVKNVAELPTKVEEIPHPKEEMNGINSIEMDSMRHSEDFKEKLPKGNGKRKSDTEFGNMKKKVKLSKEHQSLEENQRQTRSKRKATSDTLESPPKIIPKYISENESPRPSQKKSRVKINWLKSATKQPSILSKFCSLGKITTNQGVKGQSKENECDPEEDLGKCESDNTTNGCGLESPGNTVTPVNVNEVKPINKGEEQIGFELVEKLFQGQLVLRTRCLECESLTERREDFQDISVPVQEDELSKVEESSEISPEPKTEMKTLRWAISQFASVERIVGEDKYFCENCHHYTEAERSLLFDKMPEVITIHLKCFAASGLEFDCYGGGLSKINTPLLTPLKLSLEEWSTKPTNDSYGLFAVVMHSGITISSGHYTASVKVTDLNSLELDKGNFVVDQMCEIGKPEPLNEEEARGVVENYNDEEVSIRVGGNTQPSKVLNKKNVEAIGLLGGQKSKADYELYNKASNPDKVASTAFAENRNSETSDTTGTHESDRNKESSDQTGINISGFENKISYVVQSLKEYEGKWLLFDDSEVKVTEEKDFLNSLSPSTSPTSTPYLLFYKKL

C/C=C1\C[C@H](C)[C@](O)(CO)C(=O)OCC2=CCN3CC[C@@H](OC1=O)[C@@H]23
inactive: [1] | [2] > 46 µM | [3] > 46 µM | [4] | [5] | [6]

C=C[C@@H]1CN2CC[C@@H]1C[C@H]2[C@H](O)c1ccnc2ccccc12
inactive: [1] | [3] > 46 µM | [7] | [8] | [4] | [6]
active: [5] 3.98 µM

C[C@H]1CC[C@]2(NC1)O[C@@H]1C[C@@H]3[C@@H]4CC=C5C[C@H](O)CC[C@@]5(C)[C@H]4CC[C@@]3(C)[C@H]1[C@@H]2C
inactive: [1] | [2] > 46 µM | [3] > 46 µM | [4] | [5] | [6]

O=CN1C[C@H]2C[C@@H](C1)c1cccc(=O)n1C2
inactive: [1] | [2] > 46 µM | [3] > 46 µM | [8] | [4] | [5] | [6]

CC[C@H]1CN2CC[C@@H]1C[C@@H]2[C@H](O)c1ccnc2ccccc12
inactive: [1] | [2] > 46 µM | [3] > 46 µM | [8] | [4] | [6]
active: [5] 3.16 µM

O=C(O)[C@H]1C[C@@H]1[C@H](NP(=O)(c1ccccc1)c1ccccc1)c1ccccc1
inactive: [1] | [8]

CCCc1cc2c(n1Cc1ccc(C)cc1)C(C)C1CN(C(=O)c3ccccc3)C(C)(C(=O)OC)C21 (stereo not given)
inactive: [7]
active: [1] 7.94 µM | [9] 3.16 µM

CC(C)[C@H]1C(=O)N2CCC[C@@H]2[C@]2(O)O[C@@](NC(=O)[C@H]3C=C4c5cccc6[nH]cc(c56)C[C@H]4N(C)C3)(C(C)C)C(=O)N12
active: [1] 31.6 µM
inactive: [2] > 46 µM | [3] > 46 µM | [5]

C=C[C@@H]1CN2CC[C@H]1C[C@H]2[C@@H](O)c1ccnc2ccccc12
inactive: [1] | [3] > 46 µM | [7] | [4] | [6]
active: [5] 0.1 µM

CCCc1cc2c(n1Cc1cccc(Cl)c1)C(C)C1CN(C(=O)c3ccccc3)C(C)(C(=O)OC)C21 (stereo not given)
inactive: [8] | [10]
active: [1] 31.6 µM | [4] 5.01 µM | [9] 5.01 µM

O=c1cccc2n1C[C@H]1C[C@@H]2CN(CCO)C1
inactive: [2] > 46 µM | [3] > 46 µM | [8] | [4] | [5] | [6]
active: [1] 15.8 µM

c1cc2cc(c1)C[n+]1ccc(c3ccccc31)NCc1ccc(cc1)CNc1cc[n+](c3ccccc13)C2
active: [4] 2.51 µM
inactive: [1] | [2] > 46 µM | [8] | [11] | [12]

C=C(CC1(C(C)NP(=O)(c2ccccc2)c2ccccc2)CC1)c1ccccc1 (stereo not given)
inactive: [7] | [10]
active: [1] 15.8 µM | [4] 7.94 µM | [9] 3.98 µM

CCC/C=C(\CCC)C(NP(=O)(c1ccccc1)c1ccccc1)c1ccccc1 (stereo not given)
inactive: [7] | [10]
active: [1] 15.8 µM | [9] 6.31 µM
